Laboratory results reported in PubChem BioAssay (EPA / NIEHS).
The source made the active and inactive calls. Rule for the calls: active = hit-call score of the fitted dose curve at least 0.9, where 1 is the maximum; inactive = score below 0.9.

Key:
[1] = biological target: Bile acid receptor (Homo sapiens) (UniProt Q96RI1); experiment: ATG_IR1_CIS: Attagene CIS-FACTORIAL HepG2 Assay for human Nuclear Receptor Subfamily 1 Group H Member 4 (NR1H4), IR1 submotif (AID 2282946); details: IR1 reporter transcription, actives raise or lower the signal
Method in brief: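 Readout: reporter transcript levels by RT-PCR with fluorescent capillary electrophoresis, from HepG2 cells transiently transfected with multiplexed cis-regulated reporters and dosed 24 h. Gain- or loss-of-signal fitted versus DMSO negative control.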

[2] = ATG_GRE_CIS: Attagene CIS-FACTORIAL HepG2 Assay for human Glucocorticoid Response Elements (GRE) (AID 2282947); details: HepG2 GRE cis-reporter, Attagene multiplex mRNA; actives raise or lower the signal
Method in brief: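 Cells (HepG2) bearing transfected cis-promoter reporter transcription units were treated with chemical for 24 hours. Reporter mRNA was measured via RT-PCR with capillary electrophoresis, and activity was fitted in both directions relative to DMSO.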

[3] = ATG_ISRE_CIS: Attagene CIS-FACTORIAL HepG2 Assay for human Interferon Regulatory Factor 1 (IRF1) binding to an Interferon-Stimulated Response Element (ISRE) (AID 2282948); details: HepG2 ISRE cis-reporter (Attagene), mRNA transcription readout; actives raise or lower the signal
Method in brief: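 Endogenous transcription factor activity read as reporter transcript abundance via RT-PCR and capillary electrophoresis. HepG2 cells transiently transfected, 24 h chemical exposure. Gain or loss fitted against DMSO baseline.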

[4] = ATG_M_06_CIS: Attagene CIS-FACTORIAL HepG2 Assay for M06 Transcription Factor (Internal Marker) (AID 2282950); details: HepG2 Attagene CIS-FACTORIAL M06 internal marker reporter; actives raise or lower the signal
Method in brief: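 Fluorescence-labelled RT-PCR products from cis-promoter reporter units, cut with HpaI and resolved by capillary electrophoresis, give the signal. Cells are human HepG2, dosed for 24 h. Serves as background control, fitted relative to DMSO.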

[5] = biological target: Hypoxia-inducible factor 1-alpha (Homo sapiens) (UniProt Q16665); experiment: ATG_HIF1a_CIS: Attagene CIS-FACTORIAL HepG2 Assay for human Hypoxia Inducible Factor 1 (HIF1A) (AID 2282951); details: HepG2 Attagene cis-factorial HIF1a reporter transcription; actives raise or lower the signal
Method in brief: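 RT-PCR/capillary electrophoresis fluorescence readout of reporter transcripts from endogenous-TF-driven cis elements in transfected HepG2 cells, 24 h exposure; activity fitted in both directions against DMSO controls.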

[6] = biological target: Hepatocyte nuclear factor 6 (Homo sapiens) (UniProt Q9UBC0); experiment: ATG_HNF6_CIS: Attagene CIS-FACTORIAL HepG2 Assay for human Hepatocyte Nuclear Factor 6 (HNF6) (AID 2282952); details: HepG2 Attagene cis-factorial HNF6 reporter transcription; actives raise or lower the signal
Method in brief: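 Endogenous factor activity read in transiently transfected HepG2 via promoter-regulated reporter transcripts. RNA harvested 24 h post-dosing, reverse-transcribed, PCR-amplified, FAM-labelled, HpaI-digested and resolved by capillary electrophoresis; fitted in both directions against DMSO.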

[7] = biological target: Heat shock factor protein 1 (Homo sapiens) (UniProt Q00613); experiment: ATG_HSE_CIS: Attagene CIS-FACTORIAL HepG2 Assay for human Heat Shock Transcription Factor 1 (HSE) (AID 2282953); details: HepG2 HSE cis-reporter, Attagene RNA transcription; actives raise or lower the signal
Method in brief: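 After a 24 h incubation with test chemical, transfected HepG2 cells were harvested for RNA; reporter transcripts were measured by RT-PCR and capillary electrophoresis. Values reflect gain or loss of signal relative to DMSO.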

[8] = ATG_MRE_CIS: Attagene CIS-FACTORIAL HepG2 Assay for human Metal Responsive Element (MRE) (AID 2282954); details: HepG2 MRE cis-reporter transcription, Attagene multiplex; actives raise or lower the signal
Method in brief: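 Cells were transfected with cis-promoter reporter transcription units, then dosed for 24 h. RNA was reverse-transcribed, amplified, fluorescently labelled and resolved by capillary electrophoresis, and activity was fitted in both directions relative to DMSO.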

[9] = biological target: Paired box protein Pax-6 (Homo sapiens) (UniProt P26367); experiment: ATG_Pax6_CIS: Attagene CIS-FACTORIAL HepG2 Assay for human Paired Box 6 (PAX6) (AID 2282956); details: HepG2 CIS-FACTORIAL PAX6 reporter transcription, RNA readout; actives raise or lower the signal
Method in brief: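 Read-out is reporter transcript level, measured by RT-PCR with fluorescent primer extension and capillary electrophoresis after 24 h dosing of transfected HepG2 cells. Activity in either direction fitted relative to DMSO control.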

[10] = ATG_PXRE_CIS: Attagene CIS-FACTORIAL HepG2 Assay for human Pregnane X Receptor Element (PXRE) (AID 2282957); details: HepG2 Attagene CIS-FACTORIAL PXRE reporter, mRNA; actives raise or lower the signal
Method in brief: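 Reporter transcripts under endogenous PXR-responsive cis-regulation quantified from total RNA of transfected HepG2 cells 24 h post-dosing, via RT-PCR with fluorescent primer extension and capillary electrophoresis. Gain or loss of signal fitted against DMSO baseline.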

[11] = ATG_PPRE_CIS: Attagene CIS-FACTORIAL HepG2 Assay for human Peroxisome Proliferator-activated Response Element (PPRE) (AID 2282958); details: HepG2 PPRE cis-element reporter, Attagene transcription factor profiling; actives raise or lower the signal
Method in brief: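 Read-out: fluorescent reporter mRNA fragments resolved by capillary electrophoresis after RT-PCR. HepG2 cells carried transiently transfected PPRE-driven cis reporter constructs and were dosed for 24 h; gain or loss of signal fitted relative to DMSO.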

[12] = ATG_RORE_CIS: Attagene CIS-FACTORIAL HepG2 Assay for human RAR-related Orphan Receptor Element (RORE) (AID 2282959); details: HepG2 Attagene cis-factorial RORE reporter, mRNA; actives raise or lower the signal
Method in brief: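 Readout: fluorescent reporter mRNA by RT-PCR plus capillary electrophoresis, 24 h after dosing transfected HepG2 cells. Endogenous transcription factor activity on a cis promoter element is measured. Gain or loss of signal fitted against DMSO.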

[13] = biological target: Transcription factor Sp1 (Homo sapiens) (UniProt P08047); experiment: ATG_Sp1_CIS: Attagene CIS-FACTORIAL HepG2 Assay for human Specificity Protein 1 (Sp1) (AID 2282961); details: HepG2 Sp1 cis-reporter transcription, actives raise or lower the signal
Method in brief: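 Read-out: fluorescence of 6-FAM-labeled, HpaI-digested RT-PCR products separated by capillary electrophoresis. HepG2 cells carried transfected cis-element reporter units and were exposed to chemicals for 24 h; gain or loss of signal fitted relative to DMSO.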

[14] = ATG_SREBP_CIS: Attagene CIS-FACTORIAL HepG2 Assay for human Sterol Regulatory Element Binding (SREBP) (AID 2282962); details: HepG2 Attagene cis-factorial SREBP reporter, mRNA; actives raise or lower the signal
Method in brief: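 Endogenous SREBP activity read as cis-element-driven reporter transcript in transiently transfected HepG2, 24 h post-dosing; quantified via RT-PCR plus capillary electrophoresis of fluorescent fragments. Gain or loss of signal fitted relative to DMSO baseline.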

[15] = biological target: Signal transducer and activator of transcription 3 (Homo sapiens) (UniProt P40763); experiment: ATG_STAT3_CIS: Attagene CIS-FACTORIAL HepG2 Assay for human Signal Transducer and Activator of Transcription 3 (STAT3) (AID 2282963); details: HepG2, Attagene cis-factorial STAT3 reporter transcription; actives raise or lower the signal
Method in brief: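 HepG2, MRTU-transfected, 24 h dosing. RNA → RT → PCR → FAM label → HpaI → CE. Bidirectional fit vs DMSO.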

[16] = ATG_TA_CIS: Attagene CIS-FACTORIAL HepG2 Assay for human TA Basal Promoter (AID 2282964); details: HepG2 Attagene CIS-factorial TA basal promoter reporter; actives raise or lower the signal
Method in brief: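 Multiplexed mRNA reporter assay, HepG2, 24 h. Reporter cDNA amplified, 6-FAM primer-extended, HpaI-cut, CE-sized; DMSO = negative control and baseline.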

[17] = ATG_TCF_b_cat_CIS: Attagene CIS-FACTORIAL HepG2 Assay for human T-Cell-Factor with beta-catenin (TCF/b-cat) (AID 2282965); details: HepG2 TCF/beta-catenin cis-reporter transcription, actives raise or lower the signal
Method in brief: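 In this cis-format system, transfected HepG2 cells report endogenous transcription factor activity. Readout after 24 h exposure is reporter transcript abundance from RT-PCR and capillary electrophoresis, analysed for gain or loss of signal versus DMSO.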

[18] = ATG_M_32_CIS: Attagene CIS-FACTORIAL HepG2 Assay for M32 Transcription Factor (Internal Marker) (AID 2282949); details: HepG2 Attagene cis-factorial M32 reporter, mRNA; actives raise or lower the signal;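 note: background control marker of the multiplexed CIS panel rather than a real target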
Method in brief: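 HepG2 human liver cells transiently transfected with cis-promoter-driven multiple reporter transcription units, dosed 24 h. Reporter mRNA quantified by RT-PCR, FAM-labelled primer extension, HpaI digest and capillary electrophoresis; bidirectional fit versus DMSO baseline.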

[19] = ATG_Sox_CIS: Attagene CIS-FACTORIAL HepG2 Assay for human SRY-box transcription factor (SOX) (AID 2282960); details: HepG2 Attagene cis-factorial SOX reporter, mRNA; actives raise or lower the signal
Method in brief: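 Read-out: fluorescent RT-PCR products of SOX1-linked reporter transcripts resolved by capillary electrophoresis, fitted bidirectionally against DMSO. Transiently transfected HepG2 cells, 24 h after chemical exposure, endogenous transcription factor activity.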

[20] = ATG_PBREM_CIS: Attagene CIS-FACTORIAL HepG2 Assay for human Phenobarbital-responsive Enhancer Module (PBREM) (AID 2282955); details: HepG2 PBREM cis-reporter, Attagene multiplexed transcription; actives raise or lower the signal
Method in brief: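 Reporter mRNA read by RT-PCR, 6-FAM primer extension, HpaI digestion and capillary electrophoresis. Transfected HepG2 cells, 24 h compound exposure. Gain or loss of signal fitted bidirectionally relative to DMSO baseline.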

Measured: AC50

Heat shock factor protein 1 (Homo sapiens), sequence (Q00613 whole entry, looked up): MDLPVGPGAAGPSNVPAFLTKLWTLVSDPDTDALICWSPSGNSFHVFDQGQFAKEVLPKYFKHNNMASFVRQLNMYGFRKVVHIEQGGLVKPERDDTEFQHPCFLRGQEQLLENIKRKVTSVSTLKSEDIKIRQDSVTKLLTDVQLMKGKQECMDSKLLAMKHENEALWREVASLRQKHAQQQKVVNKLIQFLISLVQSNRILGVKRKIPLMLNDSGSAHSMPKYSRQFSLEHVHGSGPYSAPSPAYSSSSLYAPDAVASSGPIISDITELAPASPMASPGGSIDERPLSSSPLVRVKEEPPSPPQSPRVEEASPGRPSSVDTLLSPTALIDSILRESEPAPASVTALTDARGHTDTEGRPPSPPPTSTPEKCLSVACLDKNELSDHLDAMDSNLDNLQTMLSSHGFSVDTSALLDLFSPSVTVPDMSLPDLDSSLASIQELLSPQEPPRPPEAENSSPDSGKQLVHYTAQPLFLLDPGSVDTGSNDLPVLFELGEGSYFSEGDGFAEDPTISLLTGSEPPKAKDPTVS
Transcription factor Sp1 (Homo sapiens), sequence (P08047 whole entry, looked up): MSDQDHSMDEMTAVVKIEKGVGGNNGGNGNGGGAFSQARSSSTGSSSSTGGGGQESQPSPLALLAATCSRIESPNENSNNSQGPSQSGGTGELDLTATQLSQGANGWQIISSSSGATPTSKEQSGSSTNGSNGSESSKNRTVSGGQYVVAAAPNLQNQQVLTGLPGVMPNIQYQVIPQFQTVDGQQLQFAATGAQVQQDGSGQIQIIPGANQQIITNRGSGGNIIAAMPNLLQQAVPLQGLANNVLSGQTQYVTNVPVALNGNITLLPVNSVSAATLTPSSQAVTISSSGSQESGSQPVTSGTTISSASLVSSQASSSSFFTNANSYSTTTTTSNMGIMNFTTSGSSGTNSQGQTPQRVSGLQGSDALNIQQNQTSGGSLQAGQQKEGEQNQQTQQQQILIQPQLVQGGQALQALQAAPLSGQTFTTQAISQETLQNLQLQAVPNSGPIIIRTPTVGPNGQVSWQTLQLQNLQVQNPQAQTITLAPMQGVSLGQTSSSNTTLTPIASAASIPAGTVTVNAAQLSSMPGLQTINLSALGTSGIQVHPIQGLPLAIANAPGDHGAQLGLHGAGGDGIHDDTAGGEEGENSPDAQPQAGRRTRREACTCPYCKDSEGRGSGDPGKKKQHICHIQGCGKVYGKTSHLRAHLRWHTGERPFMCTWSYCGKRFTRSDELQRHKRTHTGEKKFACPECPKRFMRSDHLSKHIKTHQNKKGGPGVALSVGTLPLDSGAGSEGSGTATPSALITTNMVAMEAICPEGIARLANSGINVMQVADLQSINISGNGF
Hepatocyte nuclear factor 6 (Homo sapiens), sequence (Q9UBC0 whole entry, looked up): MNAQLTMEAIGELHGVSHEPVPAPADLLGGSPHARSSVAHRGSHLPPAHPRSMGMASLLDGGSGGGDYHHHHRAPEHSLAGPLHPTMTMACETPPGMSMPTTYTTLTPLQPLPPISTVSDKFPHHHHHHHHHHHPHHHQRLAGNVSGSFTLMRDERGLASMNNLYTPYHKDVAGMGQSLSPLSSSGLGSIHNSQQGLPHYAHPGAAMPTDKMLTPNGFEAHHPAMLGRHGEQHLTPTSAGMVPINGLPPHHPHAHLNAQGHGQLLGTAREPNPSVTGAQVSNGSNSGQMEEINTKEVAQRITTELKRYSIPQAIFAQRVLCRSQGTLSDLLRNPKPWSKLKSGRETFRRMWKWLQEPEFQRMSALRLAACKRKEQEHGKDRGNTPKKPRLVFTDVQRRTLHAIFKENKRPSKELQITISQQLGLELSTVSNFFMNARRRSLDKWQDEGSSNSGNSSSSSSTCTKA
Hypoxia-inducible factor 1-alpha (Homo sapiens), sequence (Q16665 whole entry, looked up): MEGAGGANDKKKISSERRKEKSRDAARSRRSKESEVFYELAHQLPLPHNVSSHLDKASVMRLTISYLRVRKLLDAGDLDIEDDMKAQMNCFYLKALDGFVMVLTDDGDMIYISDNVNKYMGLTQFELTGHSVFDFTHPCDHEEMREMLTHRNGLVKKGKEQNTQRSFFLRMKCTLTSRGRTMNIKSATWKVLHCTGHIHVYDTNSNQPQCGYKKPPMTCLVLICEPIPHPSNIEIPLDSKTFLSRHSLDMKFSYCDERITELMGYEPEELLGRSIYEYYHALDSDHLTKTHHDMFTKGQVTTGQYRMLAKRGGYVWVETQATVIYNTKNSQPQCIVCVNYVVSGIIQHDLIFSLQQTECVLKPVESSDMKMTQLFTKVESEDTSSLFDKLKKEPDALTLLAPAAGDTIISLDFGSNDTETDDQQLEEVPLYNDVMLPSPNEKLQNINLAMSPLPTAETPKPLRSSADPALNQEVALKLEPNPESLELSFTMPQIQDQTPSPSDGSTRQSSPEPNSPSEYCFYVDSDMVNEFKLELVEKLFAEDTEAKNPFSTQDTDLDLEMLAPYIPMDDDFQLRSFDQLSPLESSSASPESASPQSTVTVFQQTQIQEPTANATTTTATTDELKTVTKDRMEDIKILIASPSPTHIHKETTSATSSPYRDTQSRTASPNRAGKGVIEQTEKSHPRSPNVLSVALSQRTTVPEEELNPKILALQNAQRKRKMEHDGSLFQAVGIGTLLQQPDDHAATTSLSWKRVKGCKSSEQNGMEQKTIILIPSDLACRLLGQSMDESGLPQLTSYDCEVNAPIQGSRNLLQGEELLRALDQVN
Signal transducer and activator of transcription 3 (Homo sapiens), sequence (P40763 whole entry, looked up): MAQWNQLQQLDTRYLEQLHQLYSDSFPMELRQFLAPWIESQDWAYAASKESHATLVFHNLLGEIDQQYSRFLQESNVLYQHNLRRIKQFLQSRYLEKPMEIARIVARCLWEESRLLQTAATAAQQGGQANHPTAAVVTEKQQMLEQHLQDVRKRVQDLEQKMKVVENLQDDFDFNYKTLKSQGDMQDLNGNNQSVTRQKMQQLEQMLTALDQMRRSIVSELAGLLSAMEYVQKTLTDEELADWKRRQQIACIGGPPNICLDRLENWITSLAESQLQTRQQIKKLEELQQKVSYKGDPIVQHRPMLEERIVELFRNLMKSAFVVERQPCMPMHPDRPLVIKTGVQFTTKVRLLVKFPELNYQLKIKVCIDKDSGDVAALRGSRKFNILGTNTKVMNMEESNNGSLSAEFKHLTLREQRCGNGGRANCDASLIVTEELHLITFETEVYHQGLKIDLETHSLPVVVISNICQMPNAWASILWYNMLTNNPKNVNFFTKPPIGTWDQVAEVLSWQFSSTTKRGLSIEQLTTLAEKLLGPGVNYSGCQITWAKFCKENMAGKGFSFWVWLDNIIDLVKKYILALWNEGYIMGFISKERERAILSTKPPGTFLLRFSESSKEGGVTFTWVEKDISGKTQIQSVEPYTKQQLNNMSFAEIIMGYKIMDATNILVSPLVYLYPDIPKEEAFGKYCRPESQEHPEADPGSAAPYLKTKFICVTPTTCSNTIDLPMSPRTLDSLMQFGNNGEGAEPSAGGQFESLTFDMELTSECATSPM
Bile acid receptor (Homo sapiens), sequence (Q96RI1 whole entry, looked up): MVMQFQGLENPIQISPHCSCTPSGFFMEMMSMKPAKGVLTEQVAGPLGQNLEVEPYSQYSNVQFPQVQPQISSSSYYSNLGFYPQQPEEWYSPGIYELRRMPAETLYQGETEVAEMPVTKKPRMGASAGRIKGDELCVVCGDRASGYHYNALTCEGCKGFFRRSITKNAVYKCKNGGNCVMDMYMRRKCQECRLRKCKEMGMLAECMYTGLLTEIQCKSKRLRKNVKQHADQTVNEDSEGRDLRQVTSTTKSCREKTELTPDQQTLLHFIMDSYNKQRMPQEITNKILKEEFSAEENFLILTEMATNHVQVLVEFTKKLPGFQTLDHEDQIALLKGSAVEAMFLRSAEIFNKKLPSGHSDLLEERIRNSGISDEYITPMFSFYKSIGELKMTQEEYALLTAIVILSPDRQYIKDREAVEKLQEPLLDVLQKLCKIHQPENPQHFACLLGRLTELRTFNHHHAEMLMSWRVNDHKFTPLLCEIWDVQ
Paired box protein Pax-6 (Homo sapiens), sequence (P26367 whole entry, looked up): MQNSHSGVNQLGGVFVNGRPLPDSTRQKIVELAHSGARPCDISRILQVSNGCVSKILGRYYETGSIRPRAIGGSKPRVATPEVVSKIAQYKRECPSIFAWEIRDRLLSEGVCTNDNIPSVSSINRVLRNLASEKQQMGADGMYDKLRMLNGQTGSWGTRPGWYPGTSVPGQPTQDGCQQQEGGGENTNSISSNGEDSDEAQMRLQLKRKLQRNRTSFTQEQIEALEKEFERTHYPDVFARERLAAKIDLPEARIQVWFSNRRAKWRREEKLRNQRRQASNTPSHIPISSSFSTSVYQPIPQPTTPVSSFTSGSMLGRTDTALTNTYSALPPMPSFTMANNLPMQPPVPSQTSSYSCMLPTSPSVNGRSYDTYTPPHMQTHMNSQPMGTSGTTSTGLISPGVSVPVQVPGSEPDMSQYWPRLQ

COC(=O)c1ccccc1OC
inactive: [1] | [2] | [3] | [4] | [5] | [6] | [7] | [8] | [9] | [10] | [11] | [12] | [13] | [14] | [15] | [16] | [17]

Cc1cnc(NC(=O)C2=C(O)c3ccccc3S(=O)(=O)N2C)s1
inactive: [1] | [2] | [3] | [18] | [4] | [6] | [7] | [8] | [9] | [11] | [12] | [19] | [13] | [14] | [15] | [16] | [17]

CCCCCCCCCCc1ccccc1
inactive: [1] | [2] | [3] | [18] | [4] | [6] | [8] | [9] | [10] | [11] | [12] | [19] | [13] | [14] | [15] | [16] | [17]

CCCCCCCCCCCCCCCC(=O)OCC
inactive: [1] | [2] | [3] | [18] | [4] | [5] | [6] | [8] | [9] | [11] | [12] | [19] | [14] | [15] | [16]
active: [10] 31.1 µM

CC(C)c1ccc2c(c1)CC[C@H]1[C@](C)(CN)CCC[C@]21C
inactive: [1] | [2] | [3] | [18] | [4] | [6] | [10] | [13] | [14] | [15] | [16]
active: [7] 6.29 µM | [8] 5.77 µM | [9] 6.4 µM | [19] 6.13 µM | [17] 5.65 µM

O=C1Nc2ccccc2C1(c1ccc(O)cc1)c1ccc(O)cc1
inactive: [2] | [4] | [6] | [10] | [11] | [12] | [13] | [15]
active: [1] 148 µM | [3] 84.2 µM | [7] 163 µM | [8] 70.4 µM | [9] 70.7 µM | [14] 27.2 µM | [16] 61.7 µM | [17] 40.9 µM

CC(C)(C)C(=O)C=Cc1ccc(Cl)cc1
inactive: [2] | [20] | [12] | [14]
active: [1] 10 µM | [3] 24.9 µM | [18] 132 µM | [4] 148 µM | [5] 26.3 µM | [7] 34.3 µM | [8] 34 µM | [9] 36.8 µM | [10] 5.18 µM | [19] 25.1 µM | [13] 27.3 µM | [15] 164 µM | [16] 78.2 µM | [17] 53.8 µM
